# PAFAH1B3 inh: inhibitors of human PAFAH1B3 | inhibition, % at 3.39 µM | recombinant PAFAH1B3, FP-rhodamine probe, fluorescence polarization | hit rate 0.28% among 340,000 | Q15102 | AID 492972;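 active means inhibition above the screen-wide average of all tested compounds plus 3 SD, cut at about 25% in these data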;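 further: 0% = enzyme with DMSO only and 100% = wells lacking PAFAH1B3 protein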
# Fam108B counter: counter-screen for RBBP9 inhibitors: inhibitors of mouse Fam108B; recombinant Fam108B, FP-Rh probe fluorescence polarization; inhibition, % at 9.51 µM; hit rate 0.33% among 300,000; AID 1947;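 active means inhibition above the screen mean inhibition plus 3 SD, computed separately per campaign, cut at about 18% in these data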;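 further: inhibitors lower polarization as less probe binds the enzyme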
# pPAFAH inh: pPAFAH (human) enzyme inhibition; Q13093; hit rate 1.5% among 330,000; AID 463082; inhibition, % at 3.39 µM; recombinant pPAFAH, FP-rhodamine probe fluorescence polarization;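 active means inhibition above the mean inhibition across the screen plus 3 SD, cut at about 25% in these data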;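 further: inhibitors block binding of the rhodamine activity-based probe so polarization drops; 0% = enzyme with DMSO and 100% = wells lacking pPAFAH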
# PME-1 inh: blocks human protein phosphatase methylesterase 1; recombinant PME-1, FP-Rh probe fluorescence polarization; inhibition, % at 5.9 µM; hit rate 0.53% among 320,000; AID 2130;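 active means inhibition above the campaign mean of all compounds plus 3 SD, cut at about 26% in these data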;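 further: competitive labeling of PME-1 active site by serine hydrolase directed probe; 0% = PME-1 with DMSO and 100% = wells lacking PME-1 enzyme; inhibitors block probe labeling so polarization falls and inhibition rises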
# Target sequence (Q9Y570 whole entry, looked up): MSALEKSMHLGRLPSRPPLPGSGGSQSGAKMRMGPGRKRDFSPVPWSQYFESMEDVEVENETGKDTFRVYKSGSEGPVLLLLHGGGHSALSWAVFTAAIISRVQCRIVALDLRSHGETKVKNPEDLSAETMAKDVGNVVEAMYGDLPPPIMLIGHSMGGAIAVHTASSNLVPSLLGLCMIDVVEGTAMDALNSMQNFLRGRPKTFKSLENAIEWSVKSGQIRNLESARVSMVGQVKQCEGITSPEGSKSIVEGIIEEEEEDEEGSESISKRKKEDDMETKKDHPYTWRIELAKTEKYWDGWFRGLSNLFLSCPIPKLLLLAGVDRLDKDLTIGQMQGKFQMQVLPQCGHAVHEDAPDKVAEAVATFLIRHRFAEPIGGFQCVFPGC
# PAFAH1B2 inh: blocks human PAF acetylhydrolase 1b catalytic subunit 2; recombinant PAFAH1B2, FP-rhodamine activity probe, fluorescence polarization; hit rate 1.2% among 340,000; inhibition, % at 3.39 µM; AID 492953;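 active means inhibition above the mean of all tested compounds plus 3 SD, cut at about 24% in these data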;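 further: 0% = enzyme with DMSO and 100% = wells lacking PAFAH1B2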
# Target sequence (P68402 whole entry, looked up): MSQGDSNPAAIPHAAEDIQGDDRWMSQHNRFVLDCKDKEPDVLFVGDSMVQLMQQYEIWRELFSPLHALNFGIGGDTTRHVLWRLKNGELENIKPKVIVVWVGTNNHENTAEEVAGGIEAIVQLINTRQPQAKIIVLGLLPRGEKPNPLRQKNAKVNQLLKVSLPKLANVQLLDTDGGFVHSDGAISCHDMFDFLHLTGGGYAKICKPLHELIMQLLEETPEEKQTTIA
# PAFAH2 inh: PAFAH2 (human) inhibition | recombinant PAFAH2, FP-rhodamine activity probe, fluorescence polarization | hit rate 0.99% among 340,000 | inhibition, % at 3.39 µM;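 active means inhibition above the mean over all tested compounds plus 3 SD, cut at about 30% in these data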;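 further: inhibitors block probe labeling of enzyme so polarization drops; 0% = enzyme with DMSO and 100% = wells lacking PAFAH2 protein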
# Active calls of the source: *; nt = no result shown. Sampled rows, rich in hits. Any-hit rate of the full collection: about 2.9%.
SMILES,PAFAH1B3 inh,Fam108B counter,pPAFAH inh,PME-1 inh,PAFAH1B2 inh,PAFAH2 inh
COCCN(Cc1ccc(C)c(Br)c1)C(=O)Cn1cnc(S(=O)(=O)N2CCCC2)c1,0,4,2,8,0,0
N#C/C(=N\Nc1ccc(Cl)cc1)C(=O)c1ccccc1,-3,0,27*,6,4,25
COc1cc(OC)cc(C(=O)Nc2cccc3cccnc23)c1,7,-1,-1,14,1,1
CCOc1ccc2oc(C(=O)NCc3nc4ccccc4[nH]3)c(C)c2c1,0,-5,2,-3,-7,-7
Cc1nc2ccccn2c1C(=O)/C=C/c1ccc(F)cc1,-1,2,-6,-3,-1,-8
CCNC(=O)COc1ccc(OCc2ccccc2)cc1,1,-1,5,0,10,3
O=c1[nH]c2c(s1)C(c1ccco1)C1C3CCC(C3)C1S2 (stereo not drawn),0,1,4,1,57*,12
COc1ccc(C2=CC3=C(Br)C(=O)C(C)(OC(=O)C4CCCC4)C(=O)C3=CO2)cc1 (stereo not drawn),4,7,25*,5,7,13
CC(C)N(C(=O)[C@H]1CC(CC(=O)NC(C)(C)C)C(=O)N2CCc3c([nH]c4ccccc34)[C@]12C)C(C)C (stereo partly drawn),9,nt,6,nt,6,5
CC1CCCC(NC(=O)COC(=O)COc2ccc(Br)cc2)C1C (stereo not drawn),4,nt,16,nt,18,-4
Nc1nonc1C(=O)NCCN=Cc1ccccc1O,5,-5,0,-3,0,2
CN(CCC#N)C(=O)COC(=O)c1c2c(nc3ccccc13)/C(=C/c1ccco1)CC2,7,15,27*,14,3,9
COc1ccc(C(=S)N2CCOCC2)cc1OS(=O)(=O)c1ccc(Br)cc1,9,-1,0,2,34*,3
CCOC(=O)C(/C=C(\C#N)C(=O)OCC)=C(/N)N1CCN(c2ccc(Cl)cc2)CC1,-3,10,0,-8,2,14
CCOC(=O)CSc1nnc(Cc2ccccc2)n1-c1ccc(C)cc1,1,4,32*,-7,7,8
O=C1NC[C@H](c2ccccc2)OC(=O)[C@H](Cc2ccc(F)cc2)C/C=C\C[C@H]1CC(=O)N(CCO)Cc1ccccc1,12,nt,12,nt,51*,-6
CCCCNS(=O)(=O)c1cc(-c2nn(C)c(=O)c3ccccc23)ccc1C,4,-1,4,3,2,11
Cc1ccc(C(=O)N/N=C/c2c(O)ccc3ccccc23)cn1,25,13,31*,17,19,7
c1ccc(Cc2nnc3sc(-c4ccco4)nn23)cc1,2,-2,12,-3,1,4
Cc1cccc(NS(=O)(=O)c2ccc(OCC(=O)N3CCCC3)cc2)c1,8,-2,34*,6,10,7
COc1cc(NC(=O)c2cccnc2Sc2ccc(Cl)cc2)cc(OC)c1OC,-6,-1,1,2,3,-2
Cc1onc(C(=O)NN)c1-c1csc(COc2ccc(Cl)cc2)n1,5,-6,-1,-4,9,4
COc1ccc(NC(=O)COC(=O)CCC2CCCCC2)cc1,4,nt,32*,nt,12,32*
Cc1ccc(C)n1C(CC(=O)O)c1ccc(C#N)cc1 (stereo not drawn),nt,1,25*,2,nt,nt
COc1ccc(S(=O)(=O)Oc2ccc(C(=S)N3CCOCC3)cc2OC)cc1,12,-1,-2,5,4,-2
SMILES,PAFAH1B3 inh,Fam108B counter,pPAFAH inh,PME-1 inh,PAFAH1B2 inh,PAFAH2 inh
O=C(O)CC/C(=C\c1ccccc1[N+](=O)[O-])c1nc2ccccc2s1,2,-2,0,-2,3,1
Cn1nc([N+](=O)[O-])c(C(C#N)c2ccccn2)c(Cl)c1=O (stereo not drawn),0,7,-1,8,-2,2
CCOC(=O)C1CCN(C(=O)COC(=O)Cc2ccc(Cl)cc2)CC1,6,2,30*,4,8,11
Cc1ccc(N=Cc2nc(/C=C/c3cccc([N+](=O)[O-])c3)oc2O)cc1,-5,-1,-2,27*,0,4
Cc1ccc(OCCC(=O)OCC(=O)N2CCN(S(=O)(=O)c3ccc(Cl)cc3)CC2)cc1,4,4,16,9,28*,-6
O=C(Oc1ccc2ccc(=O)oc2c1)c1ccc([N+](=O)[O-])cc1,-1,2,0,-1,-2,-7
O=S(=O)(NC1CCCC1)c1ccc(S(=O)(=O)N2CCc3ccccc32)cc1,0,0,27*,12,27*,8
O=C(COC(=O)c1ccco1)NCc1ccc2c(c1)OCO2,-1,2,-2,-2,2,14
O=S(=O)(O)c1cc(O)c(N=Nc2ccc(O)cc2O)c2ccccc12,90*,nt,nt,nt,87*,90*
Cc1c(C(=O)N2CCOCC2)cc(C(C)(C)C)n1-c1ccccc1,7,9,-3,-5,51*,6
CCN(CC)S(=O)(=O)c1cc(NC(=O)C(C)N2CCN(c3ccccn3)CC2)ccc1C (stereo not drawn),6,3,-1,29*,2,5
O=C(COc1ccc(S(=O)(=O)Nc2ccccc2)cc1)NCc1ccccn1,10,nt,nt,nt,3,-2
COc1cc(/C=C2\SC(=O)N(Cc3ccc(Cl)cc3)C2=O)cc([N+](=O)[O-])c1O,19,nt,nt,nt,39*,49*
CCN(CC)c1ccc(N=Cc2ccccc2[N+](=O)[O-])cc1,10,7,33*,5,0,4
O=C1C(Nc2ccc(O)cc2)=C/C(=N/S(=O)(=O)c2cccs2)c2ccccc21,64*,nt,nt,nt,29*,35*
CC(C)(C)c1ccc(/C=N/NC(=O)C[n+]2ccccc2)cc1,6,5,7,-2,-1,0
O=C(CCc1ccccc1)NNC(=O)Cc1ccc(Cl)cc1,9,1,9,-1,25*,13
N#CC(=C(c1ccccc1)c1ccccc1)c1ccccc1,5,nt,nt,nt,24*,0
CCc1cc2cc(C)ccc2nc1SCC(=O)NNC(=O)c1ccco1,4,3,21,-3,8,-5
Cc1ccc(CNS(=O)(=O)NCc2ccccc2)cc1,4,-2,9,-2,8,-4
CCCc1cc(N2CCCC(C(=O)NCC)C2)n2ncnc2n1 (stereo not drawn),0,-1,-2,-2,5,-2
CC(C)Oc1cccc(C(=O)C2CCCN(Cc3ccc4nonc4c3)C2)c1 (stereo not drawn),-4,-1,32*,3,-2,0

# Bioassay records deposited in PubChem by The Scripps Research Institute Molecular Screening Center.
